The structures appear in SMILES notation. The campaign covered roughly 52,000 compounds. About 4,300 (8.3%) were called active. The full list was thinned out, with actives kept by preference. A number with no mark means an inactive call. No stated cut-off is given here; in the data, active means survival mostly below about 52% (no sharp cut-off); inactive means mostly above about 56%.

The test system of the assay is DeltatarO mutant. In words: S. aureus survival, RN4220 and DeltatarO strains – OD600, teichoic acid synthesis inhibitors, primary screen (AID 463173). Conditions: S. aureus RN4220 wild type/DeltatarO growth, OD600, 18 h, stronger effect = lower value, screened at 18.75 µg/mL (by protocol).
In the case of `Cc1cccc(CCNCc2cc3cc4c(cc3[nH]c2=O)OCO4)c1`, the survival was 85%.
As to `O=C(NCc1ccc(Cl)cc1)C1CCCN(C(=O)c2cnn(-c3ccc(F)cc3)c2-n2cccc2)C1` (stereo not given), the survival was 73%.
For `CCN(CCCNC(=O)CSc1cc(=O)n(CC)c2ccccc12)c1cccc(C)c1` the value was 38% (active); for `Cc1cccc(-c2nc(SCC(=O)Nc3cccc(C(F)(F)F)c3)n3[nH]c(=O)cc3n2)c1`, 0% (active); for `COc1cccc(CNC(=O)CSC2=Nc3ccccc3C3=NC(C(C)C)C(=O)N23)c1` (stereo not given), 69%.
For `Cc1ccc(/C=C/c2nc3ccccc3n2S(=O)(=O)c2cccc(Cl)c2)cc1` the value was 77%.
For `COc1cc(CNc2ccc3[nH]c(=O)[nH]c3c2)cc(Br)c1OCc1ccc(F)cc1` the value was 99%; for `Cc1ccc(CSc2nc(-c3ccc(C(C)(C)C)cc3)nc3cc(=O)[nH]n23)cc1`, 89%; for `COc1ccc(CN2C3CCCC2CC(NC(=O)NC2CCCCC2)C3)cc1` (stereo not given), 85%.
On to `Cc1ccc2c(c1)-c1c(cnn1CC(=O)N1CCN(c3cccc(C(F)(F)F)c3)CC1)CO2`, for which the survival is 50%.
Take `C=CCc1ccccc1OCCSc1nc(-c2ccccc2F)nc2cc(=O)[nH]n12`: the survival was 99%.
Under `Cc1ccc(-c2c(CN3CCN(c4cc(C)ccc4C)CC3)csc2C)cc1` stands 126%; under `Cc1ccc(NC(=O)CSc2nc3nccnc3c(=O)n2CCc2c[nH]c3ccccc23)c(C)c1`, 45% (active); under `COc1ccc2sc(N)nc2c1`, 93%.
As to `COC(=O)c1nnn(-c2ccc(Br)cc2)c1C(=O)OC`, the survival is 79%.
For `O=S(=O)(c1ccc(Cl)cc1)c1nnn2c1nc(N1CCCCC1)c1sccc12` the value was 52%.
Under `CCn1cc(C(=O)NCc2ccc(C)cc2)c(=O)c2cc(S(=O)(=O)N(C)C3CCCCC3)ccc21` stands 75%.
Under `CCn1c(=O)c2cc(C(=O)NCCc3cccc(C)c3)sc2c2ccccc21` stands 70%; under `Cc1ccc(Cn2c(C(=O)O)c(CNCc3ccc(OC(C)C)cc3)c3ccc(C)cc32)cc1`, 11% (active); under `O=C(NC1CCCCC1)c1ccc(Cn2c(SCc3ccc(F)cc3)nc3cccnc32)cc1`, 32% (active).
As to `O=C(c1cccn1-c1nnc(N2CCCCC2)s1)N1CCN(c2ccccc2)CC1`, the survival is 0% (active).
For `CCOc1ccc(NC(=O)CN(c2ccccc2OCC)S(=O)(=O)c2ccccc2)cc1` the value was 48%.
On to `Cc1cc(C)c2sc(NC(=O)c3ccc(S(=O)(=O)N4CCOCC4)cc3)nc2c1`, for which the survival was 101%.
For `CC(=O)Nc1ccc(NC(=O)Cn2c(=O)ccc3cc(S(=O)(=O)N4CCC(C)CC4)ccc32)cc1` the value was 84%; for `COc1cccc(NC(=O)CCSc2nc(-c3ccco3)cc(C(F)(F)F)n2)c1`, 27% (active); for `Cc1cc(C)n(-c2nc3cc(Cl)ccc3nc2N2CCN(c3ccccc3F)CC2)n1`, 98%.
In the case of `CC(=O)c1ccc(NC(=O)c2cc3c([nH]c2=O)CC(c2ccccc2)CC3=O)cc1` (stereo not given), the survival was 63%.
For `Cc1nnc(SCC#N)n1C` the value was 92%; for `COc1cccc(CNC(=O)C2CCCN(S(=O)(=O)N(C)c3ccc(F)cc3)C2)c1OC` (stereo not given), 87%; for `COc1cccc(CNC(=O)c2[nH]c3cc(C)ccc3c2Sc2ccccc2)c1`, 83%.
`CCCn1c(=O)c2sccc2n2c(CCCC(=O)NC3CCCCC3)nnc12`: the survival is 80%.
For `Cn1c(=O)nc2n(-c3ccc(Cl)c(Cl)c3)c3cc(Cl)ccc3cc-2c1=O` the value was 87%; for `Cc1cccc(Cn2c(CN3CCCC(C)C3)nc3c2c(=O)n(C)c(=O)n3C)c1` (stereo not given), 73%.
Under `Cc1ccc(NC(=O)C2CCC(CNS(=O)(=O)c3cccc4nsnc34)CC2)c(C)c1` (stereo not given) stands 95%; under `CN(C)c1ccc(CNC(=O)CCC(=O)N2Cc3ccccc3Oc3ncccc32)cc1`, 83%; under `COC(=O)c1ccc(Cn2c(=O)cc(C)c3c(C)nn(C)c32)cc1`, 66%.
For `COc1ccccc1C(=O)Nc1c(C(=O)c2ccccc2)oc2ccccc12`, the survival was -1% (active).
For `O=C(NCCc1ccccc1)C1CCN(c2ncnc3c2nc2n3CCCCC2)CC1` the value was -2% (active); for `COCCCNC(=O)c1ccc2c(c1)NC(=O)C(C(C)C)N2` (stereo not given), 57%.
For `Cc1cccc(CNS(=O)(=O)c2csc(C(N)=O)c2)c1` the value was 76%.
Consider `Clc1ccc(OCc2nc(-c3ccc(-n4cccc4)cc3)no2)cc1`, for which the survival was 163%.
For `CC(=O)c1cccc(NC(=O)Cn2cc(C(=O)c3cccc(Cl)c3)c(=O)c3ccc(C)nc32)c1` the value was 56%; for `COC(=O)c1ccc(NC(=O)C(=O)NCCc2csc3nc(-c4ccccc4F)nn23)cc1`, 76%; for `Cc1nn(C(=O)c2ccc(Cl)cc2)c(C)c1S(=O)(=O)N1CCCCCC1`, 80%.
For `COc1ccc(/C=C/C(=O)Nc2sc3c(c2C(N)=O)CCC(C)C3)cc1OC` (stereo not given) the value was 34% (active); for `CCC(CC)C(=O)Nc1nnc(C(C)(C)C)s1`, 95%.
For `CCCC(=O)Oc1c(Sc2ccc(C)cc2)c(C)nn1-c1ccccc1` the value was 56%.
In the case of `O=C(NCc1ccc(F)cc1)c1ccc(NC(=O)N2CC3CCCN3c3ccccc32)cc1` (stereo not given), the survival was 113%.
For `CC1CCN(CC(=O)O)CC1` the value was 99%; for `Cc1ccc(CCNS(=O)(=O)c2c(C)nc3sc(C)c(C)n3c2=O)cc1`, 82%.
Under `Cc1ccc(N2CC(NC(=O)CCCc3ccccc3)CC2=O)cc1` (stereo not given) stands 66%; under `CCCCC(=O)N1CCN(c2nc3c(C)c(C)ccc3s2)CC1`, 46% (active); under `On1c2c(c3c4nonc4ccc31)CCCC2`, 0% (active).
Under `COc1ccc(S(=O)(=O)NCCc2nnc3ccc(SCC(=O)Nc4ccc(C(F)(F)F)cc4)nn23)cc1` stands 81%; under `O=C(C1CCN(c2ncnc3c2nc2n3CCCCC2)CC1)N1CCN(c2ccccc2)CC1`, 72%; under `CCOC(=O)c1scc(-c2ccc(C)cc2)c1S(=O)(=O)Nc1ccc(OC)c(Cl)c1`, 77%.
In the case of `Cc1ccc(Nc2c3c(nc4ccccc24)CCC3)cc1F`, the survival was 2% (active).
Under `NC(=O)c1ccc(-c2ccccc2)cc1C(N)=O` stands 66% (active); under `COc1ccc(-c2nc3cc(C(C)C)ccc3o2)cc1NC(=O)c1ccccc1[N+](=O)[O-]`, 50%; under `COc1ccc(CNC(=O)CCNS(=O)(=O)c2ccc3c(c2)CCCC(=O)N3)cc1`, 119%.
For `COc1ccc(Cl)cc1-n1c(CCC(=O)O)ccc1-c1ccc(C)cc1` the value was 73%; for `Cc1ccc2c(c1)sc1nc(=O)n(-c3ccc(Cl)cc3)c(=O)n12`, 59%; for `COc1ccc(C(=O)N2CCC(C(=O)Nc3ccc(Cl)cc3)CC2)cc1`, 127%.
For `O=c1c(=O)n(-c2ccccc2)ccn1Cc1c(F)cccc1Cl` the value was 44% (active); for `CCN(c1ccccc1)c1ncnc2c1cnn2-c1ccc(OC)cc1`, 52% (active).
Take `Cc1ccc2nc(CSc3nnc(NC(=O)c4ccc(C(C)(C)C)cc4)s3)cc(=O)n2c1`: the survival is 81%.
Consider `Cc1ccc(OCCn2c(-c3ccc(Cl)cc3)nc3ccccc3c2=O)c(C)c1`, for which the survival is 63%.
For `CCn1cc(C(=O)OCC(=O)Nc2cc(C)cc(C)c2)c(=O)c2ccc(C)nc21` the value was 64%; for `O=C(Nc1ccc2nc(SCCOc3ccccc3Cl)sc2c1)c1ccco1`, 14% (active); for `O=C(CSc1cn(CC(=O)N2CCCC2)c2ccccc12)Nc1cc(C(F)(F)F)ccc1Cl`, 52%.
For `CC(=O)c1c(C)n(-c2ccc(C)cc2)c2ccc(OC(=O)COc3ccccc3)cc12` the value was 62%; for `Oc1c(C(c2ccccc2F)N2CCOCC2)sc2nc(-c3ccco3)nn12` (stereo not given), 80%.
Under `Nc1ccc2nc(CN3CCOCC3)[nH]c2c1` stands 88%; under `CCOc1ccc(C(=O)N2CCC(c3ccncc3)CC2)cc1`, 94%.
For the compound `CC(C)N(Cc1ccccc1)C(=O)CCS(=O)(=O)c1cc2c(cc1Cl)NC(=O)CO2`, the survival is 103%.
Under `CN1CCN(CCCNC(=O)c2cnn(-c3ccccc3)c2-n2cccc2)CC1` stands 87%; under `COc1ccc(C(=O)O)cc1Nc1nc2ccc(C)cc2n2cnnc12`, 117%.
For `CCn1c(C(=O)N2CCC(C(=O)NCCc3ccc(C)cc3)CC2)cc2sccc21` the value was 58%; for `Cc1ccc(C)c(N2CCN(C(=O)CN3C(=O)COc4ccc(S(=O)(=O)N5CCCC5)cc43)CC2)c1`, 85%; for `CC(C)c1ccc(C2c3c(-c4ccccc4O)n[nH]c3C(=O)N2CCc2ccccc2)cc1` (stereo not given), 50%.
Under `O=C(c1ccc2c(c1)N(Cc1cccc(Cl)c1)C(=O)c1ccccc1S2(=O)=O)N1CCc2ccccc21` stands 0% (active).
Turning to `Cc1ccc(C2=Nc3ccccc3N(CC(=O)Nc3cccc(F)c3)C(=O)C2)cc1C`, the survival was 79%.
Under `CCN(CC)c1cc(C)nc2nc(-c3ccc(C)cc3)nn12` stands 43% (active).
For `COc1ccc(C(=O)Nc2ccc(NC(=O)c3ccco3)cc2)cc1OC` the value was 71%.
For `COc1cc(OC)c(NC(=O)N2CC=C(c3c[nH]c4ccccc34)CC2)cc1Cl` the value was 75%.
`O=C(CSc1nccn1Cc1ccccc1)Nc1nc2ccccc2s1`: the survival was 117%.
Under `CCS(=O)(=O)N1CCc2cc(C(=O)Nc3cccc(Cl)c3C)ccc21` stands 86%; under `CC1CCN(C(=O)Cn2cc(SCC(=O)NCc3ccccc3Cl)c3ccccc32)CC1`, 64%.
Under `Cc1ccc(S(=O)(=O)Nc2nc3n(n2)C(c2ccc(Cl)cc2)C=C(c2ccccc2)N3)cc1` (stereo not given) stands 2% (active).
Regarding `COc1cc(OC)c(OC)cc1CN1CCN(S(=O)(=O)c2ccc(NC(C)=O)cc2)CC1`, the survival is 79%.

(Values after PubChem BioAssay AID463173 (ICCB-Longwood Screening Facility, Harvard Medical School, 2010).)
